The supplement of paper PMC12669032
Values joined by “and” are separate entries in the source; they are usually repeats but may differ in a detail not shown here. Identical values can stand only once. A number with no mark means an inactive call.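 How the source made its calls: active = AUC reduced over 20% with Padj below 0.05 in at least 2 of 3 replicates; inactive = otherwise.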

Key:
Assay in all cases: growth AUC relative to DMSO control (median of replicates) (fraction); higher = more growth (less inhibition), active = hit call of the paper
Conditions in all cases: 20 µM; 24 h
Coprococcus comes = system: Coprococcus comes
Procedure, shortened: (§1)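 In round-bottom 96-well plates sealed with pierced gas-permeable seals, gut bacterial monocultures in mGAM were grown anaerobically at 37 °C from OD600 0.05 with 20 µM compound (1% DMSO). OD600 readings were taken hourly for 24 h, and the minimum OD was set to 0. Area under the growth curve was then normalised to the plate median of solvent-only wells, or to row and column medians on the industrial chemical plate. The value given is the median of three biological replicates grown on separate days.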

Escherichia coli ED1a = system: Escherichia coli ED1a
Procedure, shortened: as §1

Escherichia coli IAI1 = system: Escherichia coli IAI1
Procedure, shortened: as §1

Eubacterium rectale = system: Eubacterium rectale
Procedure, shortened: as §1

[1] = system: Fusobacterium nucleatum subsp. animalis
Procedure, shortened: as §1

Lactobacillus gasseri = system: Lactobacillus gasseri
Procedure, shortened: as §1

Lactobacillus paracasei = system: Lactobacillus paracasei
Procedure, shortened: as §1

Odoribacter splanchnicus = system: Odoribacter splanchnicus
Procedure, shortened: as §1

[2] = system: Parabacteroides distasonis
Procedure, shortened: as §1

Parabacteroides merdae = system: Parabacteroides merdae
Procedure, shortened: as §1

Roseburia intestinalis = system: Roseburia intestinalis
Procedure, shortened: as §1

Streptococcus salivarius = system: Streptococcus salivarius
Procedure, shortened: as §1

| SMILES | growth AUC (Coprococcus comes) | growth AUC (Escherichia coli ED1a) | growth AUC (Escherichia coli IAI1) | growth AUC (Eubacterium rectale) | growth AUC [1] | growth AUC (Lactobacillus gasseri) | growth AUC (Lactobacillus paracasei) | growth AUC (Odoribacter splanchnicus) | growth AUC [2] | growth AUC (Parabacteroides merdae) | growth AUC (Roseburia intestinalis) | growth AUC (Streptococcus salivarius) |
| --- | --- | --- | --- | --- | --- | --- | --- | --- | --- | --- | --- | --- |
| O=[N+]([O-])c1c(Cl)c(Cl)cc(Cl)c1Cl | 1.01 | 0.99 | 1.02 | 0.954 | 0.983 | 1.14 | 0.927 | 1.02 | 0.986 | 1.01 | 1.06 | 1 |
| CC(Cc1ccc(C(C)(C)C)cc1)CN1C[C@@H](C)O[C@@H](C)C1 (stereo not given in full) | 1.03 | 1.01 | 1.06 | 0.983 | 1.07 | 1.06 | 1.07 | 1.07 | 0.985 | 0.999 | 1.06 | 0.999 |
| N#Cc1nn(-c2c(Cl)cc(C(F)(F)F)cc2Cl)c(N)c1S(=O)(=O)C(F)(F)F | 0.968 | 1.04 | 1.02 | 0.945 | 1.01 | 1.01 | 0.929 | 0.978 | 0.904 | 0.97 | 0.965 | 0.548 (active) |
| Cc1cc(Cl)ccc1OCC(=O)O.O.[Na] | 1 | 1.01 | 1 | 1.15 | 1.07 | 0.864 | 0.994 | 1.03 | 0.95 | 1.04 | 1.02 | 0.986 |
| CC(C)N(Cc1ccccc1)C(=O)C(C)(C)C | 0.988 | 0.966 | 0.971 | 1.03 | 0.969 | 0.814 | 0.934 | 1.07 | 0.989 | 0.948 | 0.898 | 0.961 |
| CCc1nn(C)c(C(=O)NCc2ccc(C(C)(C)C)cc2)c1Cl | 0.954 | 0.974 | 0.967 | 1.01 | 0.984 | 0.913 | 1.06 | 0.956 | 0.991 | 0.918 | 0.96 | 0.906 |
| O=C(NC(=O)c1c(F)cccc1F)Nc1ccc(Cl)cc1 | 0.97 | 0.993 | 1 | 1.01 | 0.987 | 0.93 | 0.965 | 0.985 | 1.07 | 0.99 | 0.983 | 0.992 |
| Cc1cc(C)nc(Nc2ccccc2)n1 | 0.986 | 1.01 | 0.974 | 0.983 | 1.01 | 1.09 | 0.988 | 0.965 | 1 | 0.971 | 0.999 | 0.995 |
| O=C1c2ccccc2C(=O)N1SC(Cl)(Cl)Cl | 1.01 | 0.996 | 1.02 | 1.06 | 1.02 | 1.01 | 0.963 | 1.02 | 1.06 | 1.05 | 0.99 | 1.01 |
| COC(=O)/C=C(/C)OP(=O)(OC)OC | 1.02 and 1.04 | 1.01 and 1.05 | 0.997 and 1.04 | 1.03 and 1.05 | 1.03 and 1.22 | 0.973 and 1.01 | 0.956 and 1.04 | 1.09 and 0.835 | 0.972 and 0.999 | 1 and 1.05 | 1.02 and 0.985 | 0.944 and 1 |
| COC(=O)c1ccccc1S(=O)(=O)NC(=O)Nc1nc(C)cc(C)n1 | 1 | 0.993 | 0.985 | 1.07 | 1 | 0.94 | 0.948 | 1.07 | 1.04 | 0.987 | 0.944 | 0.982 |
| CCc1cccc(C)c1N(C(=O)CCl)C(C)COC (stereo not given) | 1.03 | 1.02 | 0.983 | 1.02 | 1.1 | 1.04 | 1.02 | 0.972 | 1.03 | 0.991 | 1.07 | 1.05 |
| O=C1CCc2cccc3c2N1CC3 | 1.03 | 1 | 0.966 | 1.06 | 1.08 | 0.889 | 0.983 | 1.04 | 1.03 | 0.971 | 0.989 | 0.941 |
| CNC(=O)Oc1ccccc1OC(C)C | 0.974 | 0.986 | 0.982 | 0.952 | 0.994 | 0.892 | 0.982 | 1.02 | 1.01 | 0.981 | 1.01 | 0.98 |
| COc1nn(CSP(=S)(OC)OC)c(=O)s1 | 1.06 | 1 | 1 | 1.08 | 1.01 | 0.987 | 1.01 | 1.08 | 1 | 1.04 | 1.06 | 0.985 |
| COCC(=O)N(c1c(C)cccc1C)[C@@H](C)C(=O)OC | 1.04 | 1.01 | 1 | 1.09 | 1.1 | 0.893 | 1.01 | 0.996 | 0.796 | 0.996 | 0.997 | 0.999 |
| C=C(C)CN(CC)c1c([N+](=O)[O-])cc(C(F)(F)F)cc1[N+](=O)[O-] | 0.985 | 0.921 | 0.968 | 0.921 | 0.912 | 1.03 | 1.14 | 1.01 | 1.02 | 1.01 | 1.01 | 0.989 |
| CC#Cc1cc(C)nc(Nc2ccccc2)n1 | 1.01 | 0.986 | 0.973 | 1.03 | 1.1 | 0.844 | 0.983 | 1.06 | 0.945 | 0.991 | 1.01 | 1.01 |
| COc1nc(NC(C)C)nc(NC(C)C)n1 | 1.01 | 1.01 | 1.02 | 0.97 | 0.885 | 0.984 | 1.01 | 1.03 | 1.03 | 1.02 | 0.963 | 1.05 |
| CCN(CC)N=O | 1.01 | 1.01 | 1.04 | 0.996 | 0.998 | 1.04 | 0.981 | 0.979 | 1 | 1.01 | 1 | 0.964 |
| CCCN(CC)CC1COC2(CCC(C(C)(C)C)CC2)O1 (stereo not given) | 0.993 | 1 | 0.959 | 0.987 | 0.899 | 1.04 | 0.947 | 0.978 | 0.966 | 0.965 | 1.03 | 0.96 |
| COC(=O)c1ccccc1S(=O)(=O)NC(=O)N(C)c1nc(C)nc(OC)n1 | 1.01 | 0.982 | 0.978 | 0.968 | 1 | 1.06 | 0.992 | 1.01 | 0.98 | 1 | 0.998 | 1.01 |
| CC(C)Nc1nc(Cl)nc(NC(C)C)n1 | 0.958 | 1.03 | 0.978 | 1.07 | 1.04 | 0.983 | 1.06 | 0.797 | 1.02 | 0.968 | 0.962 | 0.99 |
| CCNc1nc(Cl)nc(NC(C)C)n1 | 1.01 | 1.02 | 0.992 | 1.06 | 1.03 | 0.976 | 1.08 | 1.07 | 1.05 | 0.999 | 1.09 | 0.966 |
| C[N+]1(C)CCCCC1.[Cl-] | 1.07 | 1.03 | 0.992 | 1.2 | 1.09 | 0.976 | 1.02 | 0.941 | 1 | 1.04 | 0.975 | 0.99 |
